Reference: PubChem BioAssay (Tox21)
“And” between values parts separate entries of the source, which are not always exact repeats. Identical values can stand only once. Records with an inconclusive call do not appear. A call without a number means that no potency is given here. Some compounds were tested as several samples or in several runs, with calls that do not always agree. The source made the active and inactive calls. Unless noted, the call rests on the fitted dose curve; in most records, active means well fitted curve in the direction sought with a large enough effect in the repeat runs; inconclusive means weak or mixed curves; inactive means no such curve, though single readings can be large; an effect the other way counts as inactive or inconclusive.

Assays:
[1] = qHTS assay to identify small molecule antagonists of the vitamin D receptor (VDR) signaling pathway - cell viability counter screen (AID 743225); further: nearly all actives have a fitted effect of over 50% in size; further: potency means the concentration at half of the fitted maximal effect
Outline: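 Same-well multiplex: following 16 h treatment of HEK 293T cells carrying a UAS-driven beta-lactamase reporter with compound and agonist (3 nM final), and a 2 h FRET substrate step, CellTiter-Glo was added and luminescence read after 30 min.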

[2] = qHTS assay to identify small molecule agonists of the NFkB signaling pathway (AID 1159509; active means well fitted curve in the direction sought with a large enough effect in the signal ratio in the repeat runs, not every such curve was filed as active; the % refers to the signal ratio; further: series mostly up to about 61 µM)
Outline: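 NFkB-bla ME-180 cells carry a beta-lactamase reporter under an NF-kB response element. They were plated overnight, then exposed to compounds for 5 h at 37 C. Read-out is LiveBLAzer FRET after 1.5 hr at room temperature (405 nm excitation; 460/530 nm emission).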

[3] = qHTS assay to identify small molecule agonists of the NFkB signaling pathway - cell viability counter screen (AID 1159515; calls by dose curve; further: series mostly up to about 61 µM; nearly all actives have a fitted effect of over 55% in size)
Outline: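 Luminescence from CellTiter-Glo (30 min, room temperature) gives viability, measured in the same wells as the beta-lactamase reporter read. Cells were NFkB-bla ME-180, 2,000 per well, treated 5 hr with compounds.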

[4] = qHTS assay to identify small molecule agonists of the endoplasmic reticulum stress response signaling pathway - cell viability counter screen (AID 1159517; calls by dose curve;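 further: HeLa cells carrying an ER stress response element beta-lactamase reporter; series mostly up to about 61 µM; nearly all actives have a fitted effect of over 50% in size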)
Outline: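 ESRE-bla HeLa cells, 1,500 per well, seeded overnight then treated with compounds for 5 hr at 37 C. After the beta-lactamase read, viability in the same wells is measured by CellTiter-Glo luminescence after 30 min at room temperature.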

[5] = qHTS assay to identify small molecule antagonists of the retinoid-related orphan receptor gamma (ROR-gamma) signaling pathway - cell viability counter screen (AID 1159520); further: nearly all actives have a fitted effect of over 50% in size
Outline: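 Tet-on ROR gamma CHO cells were given compounds for 2 hr, then doxycycline hyclate at 1 uM final, and incubated 16 hr at 37 C. Viability was measured as ATP content by CellTiter-Glo luminescence.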

[6] = target: Nuclear receptor ROR-gamma (Homo sapiens) (UniProt P51449); assay: qHTS assay to identify small molecule antagonists of the retinoid-related orphan receptor gamma (ROR-gamma) signaling pathway (AID 1159521; further: nearly all actives have a fitted effect of over 50% in size; further: potency means the concentration at half of the fitted maximal effect)
Outline: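 Inducible-expression reporter assay: doxycycline (1 uM final) switched on RORγ in CHO cells bearing a ROR response element-luciferase construct, with test compounds present from 2 h beforehand. Decreased luminescence after 16 h defined antagonist activity.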

[7] = qHTS assay to identify small molecule agonists of the AP-1 signaling pathway (AID 1159526; calls by dose curve)
[8] = qHTS assay to identify small molecule agonists of the vitamin D receptor (VDR) signaling pathway - cell viability counter screen (AID 743224); further: nearly all actives have a fitted effect of over 50% in size; further: potency means the concentration at half of the fitted maximal effect
Outline: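 Luminescence from CellTiter-Glo, read after 30 min at room temperature, reports viability of VDR-bla cells treated with compounds for 16 h at 37C in the wells used for the beta-lactamase FRET read.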

[9] = qHTS assay to identify small molecule agonists of the AP-1 signaling pathway - cell viability counter screen (AID 1159525; calls by dose curve; further: nearly all actives have a fitted effect of over 55% in size)
Outline: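 AP-1-bla ME-180 cells in Opti-MEM with 0.5% dialyzed FBS, compound exposure 5 h at 37 C in 15-point titration. Viability read in the same wells as ATP content by CellTiter-Glo luminescence, normalised to tetra-n-octylammonium bromide and DMSO controls.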

SMILES | Potency [1] | outcome [2] | Potency [3] | Potency [4] | Potency [5] | Potency [6] | outcome [7] | Potency [8] | Potency [9]
Oc1c(Cl)c(Cl)c(Cl)c(Cl)c1Cl | inactive | inactive | inactive | inactive | inactive | 54.5 µM (active) | inactive |  | 
CC(C)Oc1cc(-n2nc(C(C)(C)C)oc2=O)c(Cl)cc1Cl | 13.8 µM (active) | inactive | inactive | inactive | inactive |  | inactive | 12.3 µM (active) | 
CCOC(=S)S | inactive | inactive | inactive | inactive |  | 13.7 µM (active) and 16.3 µM (active) | inactive | 24.5 µM (active) and 20.7 µM (active) | 
CCc1cccc(CC)c1N(COC)C(=O)CCl | inactive | inactive | inactive | inactive | inactive |  | inactive | inactive | inactive
C[C@]12CCC(=O)C(O)=C1CC[C@@H]1[C@@H]2CC[C@]2(C)C(=O)CC[C@@H]12 | inactive | inactive | inactive | inactive | inactive | 27.3 µM (active) and inactive | inactive | inactive | 
C1=Cc2cccc3cccc1c23 | inactive | inactive | inactive | inactive | inactive | inactive | inactive | inactive | 
Nc1ccncc1 | inactive | inactive | inactive | inactive | inactive |  | inactive | inactive | inactive
O=C1C=CC(=O)C=C1 | inactive | inactive | inactive |  |  | inactive | inactive | inactive | 
O=[N+]([O-])c1ccc(O)c([N+](=O)[O-])c1 |  | inactive |  | inactive | inactive | 17.3 µM (active) and 17.2 µM (active) | inactive | inactive | inactive
CCOc1cc(C=O)ccc1O | inactive | inactive | inactive | inactive | inactive | inactive | inactive | inactive | 
